aDG glyco up – alpha-DG glycosylation activation. Pro5-aDG cells, alpha-DG glycosylation AlphaScreen (IIH6); 0% Pro5, 100% B10-LARGE cell signal. hit rate 0.22% among 360,000. activation, % at 10 µM. AID 624168;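 active = activation of at least 8% versus controls, or a plate z-score of at least 8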;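 also: Pro5 are CHO cells carrying HIG-tagged alpha-DG that lacks glycosylation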
Calpain2 inh – inhibitors of pig calpain II. purified calpain II, fluorogenic peptide substrate, 30 min. inhibition, % at 16 µM. hit rate 0.37% among 220,000;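 active = inhibition above about 50%, limit read from the data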
TAG inh – reduces triacylglycerol accumulation in H9c2 cells | Nile Red lipid (TAG) fluorescence; cells loaded with 200 µM oleic acid | inhibition, % at 12.5 µM | hit rate 0.66% among 230,000;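 active = pattern-corrected inhibition of lipid staining of at least 50% with the nuclear-stain viability signal not falling by more than 50%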;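 also: 0% = DMSO wells and 100% = triacsin C control wells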
beta cell repl – MIN6 beta-cell proliferation induction; MIN6 cells proliferation, ATPlite luminescence, 48 h; cells starved in 0.2% serum; 100% = growth in 10% serum; proliferation, % at 10 µM; hit rate 0.29% among 330,000;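 active = compounds whose signal lies at least 3.5 SD above the mean of all wells on their plate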;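 also: 0% = DMSO-treated cells in low-serum medium and 100% = 10% serum control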
FAS-TE inh – FAS thioesterase (human) inhibition. P49327. recombinant FAS-TE, OMFH fluorogenic substrate, fluorescence endpoint. inhibition, % at 15 µM. hit rate 0.67% among 360,000;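 active = compounds whose normalised, plate-corrected inhibition of enzyme fluorescence in the single-dose primary screen is 50% or more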;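 also: 0% = DMSO with enzyme and 100% = substrate without enzyme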
Target sequence (P49327 whole entry, looked up): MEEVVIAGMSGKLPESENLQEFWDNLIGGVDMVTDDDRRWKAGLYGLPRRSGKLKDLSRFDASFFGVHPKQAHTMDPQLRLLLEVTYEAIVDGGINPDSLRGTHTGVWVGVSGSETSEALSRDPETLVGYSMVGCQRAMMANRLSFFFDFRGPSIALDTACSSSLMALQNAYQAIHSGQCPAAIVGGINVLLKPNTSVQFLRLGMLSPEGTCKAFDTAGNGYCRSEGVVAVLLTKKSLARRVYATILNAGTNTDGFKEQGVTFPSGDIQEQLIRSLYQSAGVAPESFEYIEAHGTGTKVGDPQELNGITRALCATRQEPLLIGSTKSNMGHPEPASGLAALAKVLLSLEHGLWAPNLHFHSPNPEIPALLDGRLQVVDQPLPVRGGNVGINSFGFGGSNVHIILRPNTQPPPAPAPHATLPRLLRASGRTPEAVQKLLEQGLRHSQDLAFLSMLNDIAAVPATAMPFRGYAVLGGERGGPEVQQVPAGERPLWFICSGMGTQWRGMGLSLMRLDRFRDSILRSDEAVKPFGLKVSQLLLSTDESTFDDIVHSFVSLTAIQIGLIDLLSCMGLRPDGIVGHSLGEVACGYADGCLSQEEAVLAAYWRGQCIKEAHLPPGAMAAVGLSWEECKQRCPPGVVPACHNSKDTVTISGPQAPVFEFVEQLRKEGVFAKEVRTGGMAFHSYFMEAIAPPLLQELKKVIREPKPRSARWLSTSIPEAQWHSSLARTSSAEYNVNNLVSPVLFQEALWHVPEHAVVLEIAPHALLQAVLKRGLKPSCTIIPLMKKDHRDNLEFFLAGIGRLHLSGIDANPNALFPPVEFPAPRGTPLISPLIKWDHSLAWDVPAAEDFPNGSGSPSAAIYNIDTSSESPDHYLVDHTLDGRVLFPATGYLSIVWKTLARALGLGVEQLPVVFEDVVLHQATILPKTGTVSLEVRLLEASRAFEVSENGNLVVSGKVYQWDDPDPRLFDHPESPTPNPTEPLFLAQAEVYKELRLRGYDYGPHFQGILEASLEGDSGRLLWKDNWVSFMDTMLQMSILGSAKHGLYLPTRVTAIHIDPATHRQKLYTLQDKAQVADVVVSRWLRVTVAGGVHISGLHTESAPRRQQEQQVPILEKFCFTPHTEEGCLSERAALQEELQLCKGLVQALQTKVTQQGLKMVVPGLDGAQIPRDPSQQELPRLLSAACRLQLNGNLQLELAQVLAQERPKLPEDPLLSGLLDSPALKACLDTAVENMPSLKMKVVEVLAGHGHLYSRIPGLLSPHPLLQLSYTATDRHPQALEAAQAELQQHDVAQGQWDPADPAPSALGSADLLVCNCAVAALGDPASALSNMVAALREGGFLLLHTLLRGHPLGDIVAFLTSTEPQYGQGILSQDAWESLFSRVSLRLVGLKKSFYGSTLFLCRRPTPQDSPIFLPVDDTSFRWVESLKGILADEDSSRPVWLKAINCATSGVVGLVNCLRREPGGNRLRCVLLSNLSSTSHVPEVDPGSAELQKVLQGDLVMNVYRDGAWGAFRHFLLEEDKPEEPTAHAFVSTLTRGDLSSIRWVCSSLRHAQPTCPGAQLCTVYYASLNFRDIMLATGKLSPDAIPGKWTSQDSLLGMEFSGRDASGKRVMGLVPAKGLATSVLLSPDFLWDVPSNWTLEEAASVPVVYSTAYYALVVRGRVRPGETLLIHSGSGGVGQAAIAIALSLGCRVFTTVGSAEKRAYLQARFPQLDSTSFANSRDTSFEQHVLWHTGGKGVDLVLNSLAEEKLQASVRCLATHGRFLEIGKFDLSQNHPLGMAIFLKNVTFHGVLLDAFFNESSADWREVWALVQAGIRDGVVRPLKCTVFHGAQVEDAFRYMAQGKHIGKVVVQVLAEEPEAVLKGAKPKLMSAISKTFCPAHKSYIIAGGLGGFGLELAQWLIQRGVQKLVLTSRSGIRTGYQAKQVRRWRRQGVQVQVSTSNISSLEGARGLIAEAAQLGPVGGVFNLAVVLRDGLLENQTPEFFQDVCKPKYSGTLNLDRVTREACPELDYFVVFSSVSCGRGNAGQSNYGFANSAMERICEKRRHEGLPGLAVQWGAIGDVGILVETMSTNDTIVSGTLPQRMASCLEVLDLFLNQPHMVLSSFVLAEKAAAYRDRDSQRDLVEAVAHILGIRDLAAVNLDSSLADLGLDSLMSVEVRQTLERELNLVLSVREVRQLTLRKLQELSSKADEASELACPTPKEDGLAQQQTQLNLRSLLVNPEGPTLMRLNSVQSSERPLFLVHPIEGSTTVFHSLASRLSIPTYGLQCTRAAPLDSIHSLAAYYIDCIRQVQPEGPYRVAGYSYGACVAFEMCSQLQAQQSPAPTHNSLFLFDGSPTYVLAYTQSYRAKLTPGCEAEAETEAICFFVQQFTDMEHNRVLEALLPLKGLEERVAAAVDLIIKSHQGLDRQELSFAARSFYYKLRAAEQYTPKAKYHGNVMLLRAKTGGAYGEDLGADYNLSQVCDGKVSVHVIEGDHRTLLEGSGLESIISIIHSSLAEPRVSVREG
H9c2 protect – modulators protecting cardiomyocytes from myocardial damage; hit rate 0.63% among 360,000; H9c2 cardiomyocytes, H2O2 injury protection, ATPLite, 2 h; protection from H2O2 cell death, % at 20 µM; AID 588492;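 active = compounds giving at least 50% protection of heart cells from peroxide-induced death in the single-dose screen, raw or plate-pattern-corrected value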;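 also: 0% = DMSO wells with peroxide and 100% = DMSO wells without peroxide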
aDG conf – confirmation of alpha dystroglycan glycosylation activators | shares compounds with aDG glyco up | Pro5-aDG cells, alpha-DG glycosylation, IIH6 AlphaLISA; scaled to LARGE-overexpressing B10 cells as 100% | activation, % at 10 µM (by protocol) | hit rate 17% among 600 | AID 651671;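 active = activation of at least 7% in one or more replicates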;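 also: cells exposed to compound for two days before detection; 0% = DMSO-treated Pro5 cells and 100% = DMSO-treated B10-LARGE cells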
* hit, by the source's call; x = no result shown. This is a sample that favours compounds with a hit; in the whole collection about 2.3% have one here.

SMILES | aDG glyco up | Calpain2 inh | TAG inh | beta cell repl | FAS-TE inh | H9c2 protect | aDG conf
CN1CCN(S(=O)(=O)c2ccc(Nc3cccc(Cl)c3)c([N+](=O)[O-])c2)CC1 | 0 | x | -11 | -3 | 6 | 0 | x
COc1ccc(N2CCN(Cc3nc(N)nc(Nc4ccccc4OC)n3)CC2)cc1 | 12* | -10 | 2 | -1 | -5 | 2 | 1
C=C(C)Cn1c(-c2ccccc2)nc2ccccc21 | 0 | -3 | -6 | -1 | -6 | -4 | x
N#CCSc1ccccc1NC(=O)COC(=O)CCNC(=O)c1ccc([N+](=O)[O-])cc1 | 0 | x | -5 | 2 | 1 | -1 | x
CCc1ccc2[nH]c(=O)c(CN(Cc3ccco3)S(=O)(=O)c3ccc4c(c3)OCCO4)cc2c1 | 0 | -5 | x | -1 | -8 | -3 | x
C[C@H](CO)N1C[C@H](C)[C@H](CN(C)Cc2ccncc2)OCc2ccccc2-c2c(n(C)c3ccccc23)C1=O | 0 | x | 9 | x | 0 | -14 | x
CCCCCCc1nc2ccccc2c(=O)n1NC(=O)c1c(O)c2c(n(CC(C)C)c1=O)CCCC2 | 6.3* | -9 | -14 | 0 | 22 | 21 | 2
CC(C)(C)c1ccc(OCCCNC2CCCC2)cc1 | 6.7* | 6 | 3 | -5 | -2 | -14 | 1
O=C(Nc1ccc(N2CCCCCC2)cc1)c1cccc(S(=O)(=O)N2CCOCC2)c1 | 2.8* | x | 1 | -5 | 19 | -6 | 1
COc1ccc(-c2cc(=O)oc3c(C)c(O)ccc23)cc1 | 1 | x | x | -1 | 3 | 34 | x
Cc1ccc(C)c(N2CCN(C(=O)CCCN3C(=S)NC(C)(C)CC3C)CC2)c1 (centres undefined) | 7.9* | -15 | x | 0 | -9 | -4 | 4
CCCC(C)C(=O)Nc1ncc(S(=O)(=O)c2ccc([N+](=O)[O-])cc2)s1 (centres undefined) | 0 | x | 14 | -5 | 26 | -13 | x
COc1ccc(-c2cc(-c3ccccc3)nc(SCC(=O)Nc3ncc(C)s3)c2C#N)cc1 | 0 | -73 | x | -3 | 38 | 10 | x
CCC(=O)N1CCCC1(C)C(=O)Nc1cccc(Oc2ccccc2)c1 (centres undefined) | 0 | x | 1 | x | -3 | -7 | x
CCN(CC)c1ccc(/C=N/NC(=O)c2c(-c3ccccc3)noc2C)cc1 | 0 | x | x | 2 | 10 | -5 | x
NC(=O)c1cc2ccccc2o/c1=N/NC(=O)c1cccs1 | 0 | -5 | 28 | -2 | -4 | 27 | x
CC(=O)Nc1ccc(NC(=O)c2nc(S(=O)(=O)Cc3ccccc3)ncc2Cl)cc1 | 0 | x | x | -7 | 23 | -17 | x
CCOC(=O)c1cnc(-n2nc(C)cc2C)nc1Nc1ccc(C)cc1 | 6.5* | 46 | x | x | -7 | 14 | 2
Cc1ccc(S(=O)(=O)N[C@H](C(=O)OCC(=O)NC(=O)c2cccn2C)C(C)C)cc1 | 3.6* | x | -9 | x | 5 | 0 | 1
COCCCn1cn[nH]c1=S | 6.3* | 1 | -20 | 2 | -4 | 5 | 3
COc1cc(C#Cc2c(-c3cncn3C)n(C)c3ccc(Br)cc23)cc(OC)c1 | 5.0* | x | 48 | -6 | 33 | 2 | 1
COc1ccc(CNC(=O)c2cccc3c(-c4cccnc4)coc23)cc1OC | 8.1* | x | -43 | x | -9 | -10 | 1
C(=N\Nc1nc2ccccc2[nH]1)/c1ccccc1 | 1 | -14 | 13 | 2 | -2 | -6 | x
O=C(NCc1cccc(Cl)c1)c1cc(COc2ccc3ncccc3c2)on1 | 10* | 39 | -15 | -7 | 26 | -27 | 5
Cc1ccccc1NS(=O)(=O)c1cc2c3c(c1)C(C)C(=O)N3CCC2 (centres undefined) | 0 | x | x | 1 | -12 | -4 | x
CCN(CC)S(=O)(=O)c1ccc(=O)n(CC(=O)N2Cc3ccccc3CC2C(N)=O)c1 (centres undefined) | 3.4* | x | -9 | 0 | -6 | 5 | -1
Cc1nc(CCNC(=O)Cc2ccc(Cl)cc2)cs1 | 8.7* | 12 | 6 | 0 | -6 | 0 | 1
CCOC1=C2CN(S(=O)(=O)c3ccc(C)cc3)[C@H](c3ccccc3)C[C@@H]2N(S(=O)(=O)c2ccc(C)cc2)[C@H](c2ccccc2)C1 | 6.8* | x | x | x | 22 | -3 | -1
Cc1cc(NC(=O)Cc2ccccc2)c2ccccc2n1 | 7.5* | 7 | -29 | -6 | -3 | -20 | 0
